Tcruzi prolif = T. cruzi proliferation inhibition. T. cruzi beta-gal in NIH3T3, GalScreen luminescence, 90 h. inhibition, % at 8.34 µM. 77,000 compounds, 5.9% hits. AID 624255;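 active = mean inhibition above about 93%, with at least 55% of replicates each passing it, limit read from the data, passing the limit was not always enough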
Pf Dd2 growth = inhibitors of Plasmodium falciparum Dd2 growth; P. falciparum Dd2 growth, SYBR Green, 72 h; stronger effect = lower value; activity change, % at 10 µM; 94,000 compounds, 2.3% hits; AID 1159554; in the data active = activity change below about -80%
C diff growth = C. difficile growth inhibition; Clostridium difficile clinical isolate growth, OD600, 24 h; stronger effect = lower value; growth activity, negative = inhibition, % at 16 µg/mL (by protocol); 86,000 compounds, 0.25% hits; AID 1259249;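 active = mean growth activity at or below -80% and every replicate also at or below -80%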;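 also: 0% = DMSO wells and -100% = levofloxacin 16 µg/mL wells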
The depositor's hits bear a star. Compounds with a hit are over-represented: about 6.8% of the library has one in this group of screens.

COc1ccc(CN2CC3(CCN(S(=O)(=O)c4ccc(C)cc4)CC3)c3c([nH]c4cc(OC)ccc34)[C@H]2CO)cc1 was read as Pf Dd2 growth -86* and C diff growth 30.
`O=S(=O)(Cc1ccccc1)N1[C@H](CO)[C@@H](c2ccccc2)C12CN(CCC(F)(F)F)C2` gave Pf Dd2 growth -84* and C diff growth 15.
For CCC(=O)N1CC2(C1)CN(C(=O)NC1CCCC1)[C@@H](CO)c1c2c2ccc(OC)cc2n1C the results were Pf Dd2 growth 7 and C diff growth -2.
For Cc1ccc(S(=O)(=O)Nc2cccc3c2O[C@H](CN(C)Cc2ccc(C(=O)Nc4ccccc4N)cc2)[C@H](C)CN([C@H](C)CO)C3=O)cc1 the results were Tcruzi prolif 50, Pf Dd2 growth -85* and C diff growth 8.
For CN1C(=O)c2cc(NC(=O)Nc3cccc(Cl)c3)ccc2OC[C@H]2O[C@@H](CC(=O)O)CC[C@H]21 the results were Tcruzi prolif -76, Pf Dd2 growth 17 and C diff growth 5.
C[C@H](CO)N1C[C@H](C)[C@@H](CN(C)S(C)(=O)=O)Oc2ccc(NC(=O)CCCN(C)C)cc2C1=O was read as Tcruzi prolif -2, Pf Dd2 growth 15 and C diff growth 2.
`COc1ccc(CN(C)C[C@H]2OCCCC[C@@H](C)Oc3ccc(NC(=O)Nc4ccc(C(F)(F)F)cc4)cc3C(=O)N([C@H](C)CO)C[C@H]2C)cc1` gave Tcruzi prolif 101, Pf Dd2 growth -67 and C diff growth -22.
Screening O=C(C[C@H]1CC[C@H]2[C@@H](COC[C@@H](O)CN2Cc2nccs2)O1)NCc1ccccc1F returned Tcruzi prolif 12, Pf Dd2 growth 6 and C diff growth 2.
For C[C@@H]1CN([C@H](C)CO)C(=O)c2cc(NC(=O)Cc3ccccc3)ccc2O[C@H]1CN(C)Cc1ccc(-c2ccccc2)cc1 the results were Tcruzi prolif 91, Pf Dd2 growth -6 and C diff growth 3.
Screening C[C@@H]1CN([C@@H](C)CO)C(=O)c2cc(NC(=O)c3ccccc3)ccc2O[C@@H](C)CCCCO[C@H]1CN(C)C(=O)C1CCCCC1 returned Tcruzi prolif 19, Pf Dd2 growth -71 and C diff growth 6.
C[C@@H]1CN([C@@H](C)CO)C(=O)c2cccc(NC(=O)Nc3ccc(C(F)(F)F)cc3)c2O[C@@H]1CN(C)Cc1ccc(C(F)(F)F)cc1 was read as Tcruzi prolif 84, Pf Dd2 growth -26 and C diff growth -103*.
`CO[C@@H]1CN(C)C(=O)c2cc(NS(=O)(=O)c3cccc(F)c3)ccc2OC[C@H](C)N(Cc2cc(F)ccc2F)C[C@@H]1C` gave Tcruzi prolif 82, Pf Dd2 growth -49 and C diff growth 3.
`COc1ccc(S(=O)(=O)N(C)C[C@@H]2OCCCC[C@H](C)Oc3ccc(NC(=O)Cc4ccccc4)cc3C(=O)N([C@@H](C)CO)C[C@@H]2C)cc1` gave Tcruzi prolif 102, Pf Dd2 growth -83* and C diff growth 11.
For C[C@@H]1CN([C@H](C)CO)C(=O)c2cc(C#CC3(O)CCCC3)cnc2O[C@@H]1CN(C)C(=O)Cc1cccnc1 the results were Pf Dd2 growth 19.
For CO[C@@H]1CN(C)C(=O)c2ccc(NC(=O)c3cnccn3)cc2OC[C@@H](C)N(C)C[C@@H]1C the results were Pf Dd2 growth -4 and C diff growth 1.
For COc1ccccc1S(=O)(=O)N(C)C[C@H]1OCc2cn(nn2)CCCC(=O)N([C@@H](C)CO)C[C@@H]1C the results were Tcruzi prolif -11 and Pf Dd2 growth -89*.
Screening Cc1ccc(S(=O)(=O)Nc2cccc3c2O[C@H](CN(C)S(=O)(=O)c2cn(C)cn2)[C@@H](C)CN([C@@H](C)CO)C3=O)cc1 returned Tcruzi prolif -25, Pf Dd2 growth 6 and C diff growth -1.
Screening C[C@H]1CCCCO[C@H](CN(C)Cc2ccc3c(c2)OCO3)[C@@H](C)CN([C@@H](C)CO)C(=O)c2cc(NS(=O)(=O)c3ccc(F)cc3)ccc2O1 returned Tcruzi prolif 58 and Pf Dd2 growth -39.
C[C@@H]1CCCCO[C@@H](CN(C)C(=O)Nc2ccccc2)[C@@H](C)CN([C@H](C)CO)C(=O)c2cc(NS(=O)(=O)c3ccc(Cl)cc3)ccc2O1 was read as Tcruzi prolif 48, Pf Dd2 growth -7 and C diff growth 1.
For C[C@H]1CN([C@@H](C)CO)C(=O)c2cc(NC(=O)Cc3cn(C)c4ccccc34)ccc2O[C@H]1CN(C)S(=O)(=O)c1ccccc1 the results were Tcruzi prolif 80, Pf Dd2 growth -91* and C diff growth 4.
For Cc1noc(C)c1NC(=O)N(C)C[C@H]1Oc2c(NC(=O)Nc3cccc4ccccc34)cccc2C(=O)N([C@H](C)CO)C[C@H]1C the results were Tcruzi prolif -70, Pf Dd2 growth -21 and C diff growth -5.
Screening C[C@H]1CCCCO[C@H](CN(C)Cc2ccc(C(F)(F)F)cc2)[C@@H](C)CN([C@@H](C)CO)C(=O)c2cc(NC(=O)Nc3ccccc3)ccc2O1 returned Tcruzi prolif 68, Pf Dd2 growth -6 and C diff growth 5.
`O=C(Nc1cc(F)ccc1F)N1CCCCN2[C@H](CO)[C@@H](c3ccc(-c4ccncc4)cc3)[C@H]2C1` gave Tcruzi prolif 57, Pf Dd2 growth -24 and C diff growth 2.
